# Measurements taken from PMC5540273 (PLoS ONE, 2017).
# Values joined by “and” are separate entries in the source; they are usually repeats but may differ in a detail not shown here. Equal entries are not always repeated. Where two headings read alike, the source gives them in different places.
# Assays:
# RIPK5 = details: concentration: 1 μM, replicates: in singlicate; n = 1
# ROCK1 = details: concentration: 1 μM, replicates: in singlicate, n = 1
# ROCK2 = details: concentration: 1 μM, replicates: in singlicate, n = 1
# ROS1 = details: concentration: 1 μM, replicates: in singlicate, n = 1
# [1] = tested on: RPS6KA4(Kin.Dom.1-N-terminal); details: concentration: 1 μM, replicates: in singlicate, n = 1
# [2] = tested on: RPS6KA4(Kin.Dom.2-C-terminal); details: concentration: 1 μM, replicates: in singlicate; n = 1
# [3] = tested on: RPS6KA5(Kin.Dom.1-N-terminal); details: concentration: 1 μM, replicates: in singlicate, n = 1
# [4] = tested on: RPS6KA5(Kin.Dom.2-C-terminal); details: concentration: 1 μM, replicates: in singlicate, n = 1
# [5] = tested on: T1, RSK1(Kin.Dom.1-N-terminal); details: concentration: 1 μM, replicates: in singlicate, n = 1
# T1 construct: gene RPS6KA1
# [6] = tested on: T2, RSK1(Kin.Dom.2-C-terminal); details: concentration: 1 μM, replicates: in singlicate; n = 1
# T2 construct: gene RPS6KA1
# [7] = tested on: T3, RSK2(Kin.Dom.1-N-terminal); details: concentration: 1 μM, replicates: in singlicate, n = 1
# T3 construct: gene RPS6KA3
# [8] = tested on: T4, RSK2(Kin.Dom.2-C-terminal); details: concentration: 1 μM, replicates: in singlicate, n = 1
# T4 construct: gene RPS6KA3
# [9] = tested on: T5, RSK3(Kin.Dom.1-N-terminal); details: concentration: 1 μM, replicates: in singlicate, n = 1
# T5 construct: gene RPS6KA2
# [10] = tested on: T6, RSK3(Kin.Dom.2-C-terminal); details: concentration: 1 μM, replicates: in singlicate, n = 1
# T6 construct: gene RPS6KA2
# [11] = tested on: T7, RSK4(Kin.Dom.1-N-terminal); details: concentration: 1 μM, replicates: in singlicate; n = 1
# T7 construct: gene RPS6KA6
# [12] = tested on: T8, RSK4(Kin.Dom.2-C-terminal); details: concentration: 1 μM, replicates: in singlicate, n = 1
# T8 construct: gene RPS6KA6
# S6K1 = details: concentration: 1 μM, replicates: in singlicate, n = 1
# SBK1 = details: concentration: 1 μM, replicates: in singlicate, n = 1
# SGK2 = details: concentration: 1 μM, replicates: in singlicate, n = 1
# SGK3 = details: concentration: 1 μM, replicates: in singlicate, n = 1
# 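Also: KINOMEscan kinase panel screen.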
smiles,measurement,setting,value
Fc1ccc(-c2ncn(CCCN3CCOCC3)c2-c2ccccn2)cc1 [SB-211742],%Inh,RIPK5,0%
same,%Inh,ROCK1,0%
same,%Inh,ROCK2,0%
same,%Inh,ROS1,0%
same,%Inh,[1],26%
same,%Inh,[2],0%
same,%Inh,[3],0%
same,%Inh,[4],5%
same,%Inh,[5],0%
same,%Inh,[6],16%
same,%Inh,[7],0%
same,%Inh,[8],49%
same,%Inh,[9],0%
same,%Inh,[10],35%
same,%Inh,[11],0%
same,%Inh,[12],0%
same,%Inh,S6K1,0%
same,%Inh,SBK1,0%
same,%Inh,SGK2,0%
same,%Inh,SGK3,0%
O=C(NOCC1CC1)c1ccc(F)c(F)c1Nc1ccc(I)cc1Cl,%Inh,RIPK5,0%
same,%Inh,ROCK1,0%
same,%Inh,ROCK2,0%
same,%Inh,ROS1,0%
same,%Inh,[1],0%
same,%Inh,[2],0%
same,%Inh,[3],0%
same,%Inh,[4],0%
same,%Inh,[5],0%
same,%Inh,[6],6%
same,%Inh,[7],0%
same,%Inh,[8],0%
same,%Inh,[9],0%
same,%Inh,[10],0%
same,%Inh,[11],0%
same,%Inh,[12],0%
same,%Inh,S6K1,0%
same,%Inh,SBK1,0%
same,%Inh,SGK2,0%
same,%Inh,SGK3,0%
O=C(NCCCN1CCOCC1)c1cccc(Nc2nccc(Nc3ccc(Oc4ccccc4)cc3)n2)c1 [GW663929],%Inh,RIPK5,7%
same,%Inh,ROCK1,0%
same,%Inh,ROCK2,27%
same,%Inh,ROS1,25%
same,%Inh,[1],0%
same,%Inh,[2],0%
same,%Inh,[3],0%
same,%Inh,[4],32%
same,%Inh,[5],18%
same,%Inh,[6],20%
same,%Inh,[7],0%
same,%Inh,[8],11%
same,%Inh,[9],7%
same,%Inh,[10],10%
same,%Inh,[11],0%
same,%Inh,[12],20%
same,%Inh,S6K1,0%
same,%Inh,SBK1,1%
same,%Inh,SGK2,12%
same,%Inh,SGK3,19%
O=c1cc(N2CCOCC2)nc2n(Cc3cccc4ccccc34)ccn12 [GSK2333389],%Inh,RIPK5,0%
same,%Inh,ROCK1,0%
same,%Inh,ROCK2,19%
same,%Inh,ROS1,0%
same,%Inh,[1],12%
same,%Inh,[2],0%
same,%Inh,[3],0%
same,%Inh,[4],0%
same,%Inh,[5],0%
same,%Inh,[6],0%
same,%Inh,[7],0%
same,%Inh,[8],0%
same,%Inh,[9],2%
same,%Inh,[10],0%
same,%Inh,[11],0%
same,%Inh,[12],8%
same,%Inh,S6K1,0%
same,%Inh,SBK1,14%
same,%Inh,SGK2,0%
same,%Inh,SGK3,0%
Cc1ccc(C(=O)NCC(N)=O)cc1-n1c(C)cc(OCc2ccc(F)cc2F)c(Br)c1=O,%Inh,RIPK5,0%
same,%Inh,ROCK1,0%
same,%Inh,ROCK2,0%
same,%Inh,ROS1,20%
same,%Inh,[1],0%
same,%Inh,[2],0%
same,%Inh,[3],20%
same,%Inh,[4],15%
same,%Inh,[5],3%
same,%Inh,[6],0%
same,%Inh,[7],0%
same,%Inh,[8],0%
same,%Inh,[9],22%
same,%Inh,[10],9%
same,%Inh,[11],0%
same,%Inh,[12],29%
same,%Inh,S6K1,3%
same,%Inh,SBK1,0%
same,%Inh,SGK2,0%
same,%Inh,SGK3,0%
CC(C)(C)n1cnc2c(N)ncnc21 [SKF-97359],%Inh,RIPK5,0%
same,%Inh,ROCK1,52%
same,%Inh,ROCK2,33%
same,%Inh,ROS1,64%
same,%Inh,[1],10%
same,%Inh,[2],0%
same,%Inh,[3],0%
same,%Inh,[4],0%
same,%Inh,[5],0%
same,%Inh,[6],80%
same,%Inh,[7],0%
same,%Inh,[8],18%
same,%Inh,[9],2%
same,%Inh,[10],18%
same,%Inh,[11],0%
same,%Inh,[12],46%
same,%Inh,S6K1,5%
same,%Inh,SBK1,0%
same,%Inh,SGK2,0%
same,%Inh,SGK3,0%
N#Cc1ccc(-c2cc(-c3c[nH]nc3-c3ccccn3)ccn2)cc1 [GW693028],%Inh,RIPK5,0%
same,%Inh,ROCK1,28%
same,%Inh,ROCK2,3%
same,%Inh,ROS1,0%
same,%Inh,[1],5%
same,%Inh,[2],0%
same,%Inh,[3],19%
same,%Inh,[4],10%
same,%Inh,[5],13%
same,%Inh,[6],0%
same,%Inh,[7],0%
same,%Inh,[8],24%
same,%Inh,[9],0%
same,%Inh,[10],0%
same,%Inh,[11],0%
same,%Inh,[12],28%
same,%Inh,S6K1,4%
same,%Inh,SBK1,4%
same,%Inh,SGK2,0%
same,%Inh,SGK3,0%
CC(C)(CN)c1nc(-c2ccc(Cl)c(O)c2)c(-c2ccncc2)[nH]1.O=C(O)C(F)(F)F [SB-477794],%Inh,RIPK5,0%
same,%Inh,ROCK1; 1 µM,28% and 43%
same,%Inh,ROCK2; 1 µM,49% and 40%
same,%Inh,ROS1; 1 µM,15% and 53%
same,%Inh,[1]; 1 µM,0% and 23%
same,%Inh,[2],0%
same,%Inh,[3]; 1 µM,5% and 0%
same,%Inh,[4]; 1 µM,7% and 36%
same,%Inh,[5]; 1 µM,16% and 15%
same,%Inh,[6],35%
same,%Inh,[7]; 1 µM,0% and 11%
same,%Inh,[8]; 1 µM,36% and 27%
same,%Inh,[9]; 1 µM,6% and 2%
same,%Inh,[10]; 1 µM,0% and 2%
same,%Inh,[11],0%
same,%Inh,[12]; 1 µM,90.6% and 89%
same,%Inh,S6K1; 1 µM,43% and 37%
same,%Inh,SBK1; 1 µM,5% and 6%
same,%Inh,SGK2; 1 µM,2% and 0%
same,%Inh,SGK3; 1 µM,0% and 7%
O=c1cc(N2CCOCC2)nc2n(Cc3cccc(C(F)(F)F)c3)ccn12 [GSK2297543],%Inh,RIPK5,0%
same,%Inh,ROCK1,0%
same,%Inh,ROCK2,17%
same,%Inh,ROS1,32%
same,%Inh,[1],13%
same,%Inh,[2],0%
same,%Inh,[3],4%
same,%Inh,[4],6%
same,%Inh,[5],0%
same,%Inh,[6],15%
same,%Inh,[7],16%
same,%Inh,[8],6%
same,%Inh,[9],0%
same,%Inh,[10],6%
same,%Inh,[11],0%
same,%Inh,[12],13%
same,%Inh,S6K1,0%
same,%Inh,SBK1,37%
same,%Inh,SGK2,0%
same,%Inh,SGK3,5%
Fc1ccc(-c2nn3c(OCC(F)(F)F)cccc3c2-c2ccncc2)cc1 [GW514784],%Inh,RIPK5,0%
same,%Inh,ROCK1,36%
same,%Inh,ROCK2,34%
same,%Inh,ROS1,13%
same,%Inh,[1],10%
same,%Inh,[2],0%
same,%Inh,[3],12%
same,%Inh,[4],13%
same,%Inh,[5],6%
same,%Inh,[6],29%
same,%Inh,[7],0%
same,%Inh,[8],0%
same,%Inh,[9],3%
same,%Inh,[10],8%
same,%Inh,[11],0%
same,%Inh,[12],89%
same,%Inh,S6K1,0%
same,%Inh,SBK1,2%
same,%Inh,SGK2,9%
same,%Inh,SGK3,0%
Nc1nccc(-c2c(-c3ccc(F)cc3)ncn2C2CCN(CC(F)(F)F)CC2)n1 [SB-236560],%Inh,RIPK5,13%
same,%Inh,ROCK1,38%
same,%Inh,ROCK2,49%
same,%Inh,ROS1,14%
same,%Inh,[1],0%
same,%Inh,[2],0%
same,%Inh,[3],0%
same,%Inh,[4],0%
same,%Inh,[5],0%
same,%Inh,[6],27%
same,%Inh,[7],14%
same,%Inh,[8],35%
same,%Inh,[9],13%
same,%Inh,[10],35%
same,%Inh,[11],0%
same,%Inh,[12],56%
same,%Inh,S6K1,0%
same,%Inh,SBK1,0%
same,%Inh,SGK2,0%
same,%Inh,SGK3,3%
Cc1cn2c(=O)cc(N3CCOCC3)nc2n1Cc1cccc(Cl)c1Cl [GSK2334006],%Inh,RIPK5,0%
same,%Inh,ROCK1,33%
same,%Inh,ROCK2,30%
same,%Inh,ROS1,15%
same,%Inh,[1],27%
same,%Inh,[2],0%
same,%Inh,[3],24%
same,%Inh,[4],6%
same,%Inh,[5],0%
same,%Inh,[6],5%
same,%Inh,[7],12%
same,%Inh,[8],25%
same,%Inh,[9],16%
same,%Inh,[10],0%
same,%Inh,[11],15%
same,%Inh,[12],13%
same,%Inh,S6K1,3%
same,%Inh,SBK1,0%
same,%Inh,SGK2,0%
same,%Inh,SGK3,0%
CN1c2ccc(NCc3ccc(F)cc3)cc2-c2c(cnn2C)S1(=O)=O,%Inh,RIPK5,0%
same,%Inh,ROCK1,0%
same,%Inh,ROCK2,0%
same,%Inh,ROS1,0%
same,%Inh,[1],0%
same,%Inh,[2],0%
same,%Inh,[3],0%
same,%Inh,[4],0%
same,%Inh,[5],0%
same,%Inh,[6],20%
same,%Inh,[7],23%
same,%Inh,[8],31%
same,%Inh,[9],10%
same,%Inh,[10],22%
same,%Inh,[11],0%
same,%Inh,[12],98.7%
same,%Inh,S6K1,10%
same,%Inh,SBK1,0%
same,%Inh,SGK2,18%
same,%Inh,SGK3,4%
COc1ccc(COc2cc(-n3cnc4ccccc43)sc2C(N)=O)cc1 [GSK1024304],%Inh,RIPK5,0%
same,%Inh,ROCK1,9%
same,%Inh,ROCK2,20%
same,%Inh,ROS1,0%
same,%Inh,[1],0%
same,%Inh,[2],0%
same,%Inh,[3],3%
same,%Inh,[4],13%
same,%Inh,[5],6%
same,%Inh,[6],0%
same,%Inh,[7],18%
same,%Inh,[8],16%
same,%Inh,[9],17%
same,%Inh,[10],5%
same,%Inh,[11],2%
same,%Inh,[12],23%
same,%Inh,S6K1,0%
same,%Inh,SBK1,0%
same,%Inh,SGK2,10%
same,%Inh,SGK3,1%
Cc1cccc(Cn2ccn3c(=O)cc(N4CCOCC4)nc23)c1 [GSK2297542],%Inh,RIPK5,1%
same,%Inh,ROCK1,17%
same,%Inh,ROCK2,27%
same,%Inh,ROS1,30%
same,%Inh,[1],13%
same,%Inh,[2],0%
same,%Inh,[3],16%
same,%Inh,[4],0%
same,%Inh,[5],27%
same,%Inh,[6],25%
same,%Inh,[7],11%
same,%Inh,[8],33%
same,%Inh,[9],19%
same,%Inh,[10],44%
same,%Inh,[11],0%
same,%Inh,[12],42%
same,%Inh,S6K1,6%
same,%Inh,SBK1,26%
same,%Inh,SGK2,1%
same,%Inh,SGK3,0%
